MCF10A rerep: inducers of DNA re-replication in MCF 10A breast cells. MCF 10A DNA re-replication, Hoechst nuclear intensity, 48 h. Potency, µM (series often up to 46.1 µM), for inactives: at the highest dose activity, positive = re-replication, actives largely listed as activators. actives 2.9% (n = 350,000). AID 624296; note: potency is the fitted concentration of half-maximal effect; % of control where 0% means no effect; nearly all actives have a fitted effect of over 50% in size
RORg inh: inhibitors of mouse ROR gamma transcriptional activity. P51450. Drosophila S2 Gal4-RORgamma UAS-luciferase reporter, 20 h. Potency, µM (titrated, usually from 53.6 µM), for inactives: at the highest dose activity change, negative = inhibition, most hits filed as inhibitors. actives 5.4% (n = 310,000). AID 2551; note: potency is the fitted concentration of half-maximal effect; % is set by controls: 0 for no effect and ±100 for the full control effect; nearly all actives have a fitted effect of over 60% in size
Target sequence (P51450 whole entry, looked up, the tested form may be a part): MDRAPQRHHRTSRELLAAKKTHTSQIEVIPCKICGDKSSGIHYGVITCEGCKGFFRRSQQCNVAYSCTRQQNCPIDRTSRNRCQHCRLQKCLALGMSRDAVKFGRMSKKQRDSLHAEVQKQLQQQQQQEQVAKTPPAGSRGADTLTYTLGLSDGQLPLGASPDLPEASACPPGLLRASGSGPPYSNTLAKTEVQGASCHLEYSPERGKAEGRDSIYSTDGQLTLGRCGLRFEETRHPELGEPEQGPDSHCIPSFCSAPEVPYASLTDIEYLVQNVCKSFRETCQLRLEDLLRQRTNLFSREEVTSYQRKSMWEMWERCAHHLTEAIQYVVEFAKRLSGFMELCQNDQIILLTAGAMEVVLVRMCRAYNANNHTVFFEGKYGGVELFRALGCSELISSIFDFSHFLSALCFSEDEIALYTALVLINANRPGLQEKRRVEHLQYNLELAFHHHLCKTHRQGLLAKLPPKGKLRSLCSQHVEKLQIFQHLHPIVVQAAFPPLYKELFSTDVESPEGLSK
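Schneider cells (Drosophila), stable Gal4 DBD–ROR gamma + UAS-luc; 1 hr cmpd preincubation; Cu2+ induction 700 uM final; 20 hr ambient; luminescence.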
IL-1B inflam inh: inhibitors of inflammasome signaling (IL-1 beta secretion). THP-1 LPS/ATP IL-1B secretion, AlphaLISA, 16 h; stronger effect = lower value. activity change, % at 57.5 µM. actives 4.7% (n = 360,000); in the data active = activity change below about -50%; inconclusive = mostly about -30% to -49%; note: % is set by controls: 0 for no effect and ±100 for the full control effect
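Secreted IL-1B measured by AlphaLISA bead assay after 16 h compound exposure of THP-1 cells; compounds (final up to 57.5 uM) added 1 h before LPS (250 ng/mL) and ATP (1.25 mM) stimulation; lower signal means less secretion.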
SW480 rerep: inducers of DNA re-replication in SW480 colon cancer cells; Potency, µM (doses to about 46.1 µM), for inactives: at the highest dose re-replication activation, hits mostly activators; actives 1.8% (n = 340,000); SW480 DNA re-replication, Hoechst DNA content imaging, 48 h; note: potency is the fitted concentration of half-maximal effect; % of control where 0% means no effect; nearly all actives have a fitted effect of over 55% in size
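Hoechst fluorescence of nuclei (405 nm excitation, 500-530 nm emission) measured by plate-scanning imager after 48 hr compound exposure at 37 C; re-replication scored as increased number of nuclei with elevated intensity.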
Gal4-VP16 FLuc: counter-screen for ROR gamma inhibitors: Gal4-VP16 reporter; Drosophila S2 Gal4-VP16 UAS-luciferase, luminescence, 20 h; Potency, µM (top dose mostly 53.6 µM), without a hit: at the top dose activity, negative = inhibition, usual class: inhibitors; actives 3.5% (n = 310,000); AID 2546;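 note: Gal4-VP16 expression switched on by copper sulfate through the metallothionein promoter; potency is the fitted concentration of half-maximal effect; % is set by controls: 0 for no effect and ±100 for the full control effect; nearly all actives have a fitted effect of over 50% in size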
* marks the source's active call; other numbers are inactive results; ? = inconclusive; · = no result shown; ! = not confirmed by another sample; [ ] = another dose, or the depositor's remark. This is a sample that favours compounds with a hit; in the whole collection about 11% have one here. Unless noted, calls come from the whole dose curve; as a rule, active = well fitted curve in the direction sought with a large enough effect; inconclusive = small, poorly fitted or top-dose-only effect, or another doubt; inactive = no such curve, though single readings can be large; an effect the other way counts as inactive or inconclusive.

SMILES	MCF10A rerep	RORg inh	IL-1B inflam inh	SW480 rerep	Gal4-VP16 FLuc
N#C/C(=C(/O)CCl)c1nc2ccccc2[nH]1	?	5.01µM*	-95.2*	?	10µM*
COCCNCC(O)CON=C1c2ccccc2-c2ccccc21 (stereo unspecified)	-4.2%	-19.0%	-76.6*	0.4%	0.1%
COc1ccccc1N/C=C(\C#N)c1nc2ccccc2[nH]1	?	?	16.5	18.1%	-14.0%
COc1ccc(/C=C/C(=O)NC(=S)N2CCN(c3ccccn3)CC2)cc1OC	7.0%	3.16µM*	-0.5	4.4%	11.2µM*
O=[N+]([O-])c1ccc2nc(-c3cccnc3)[nH]c2c1	?	40.8%	-9.8	-0.4%	-12.9%
Cc1ccccc1S(=O)(=O)NC(=O)C1(C)CCN1C(=O)CCc1ccccc1 (stereo unspecified)	·	·	3.2	·	·
CCCCNc1c(C(=O)OCC)c(C)nc2c1cnn2CC	?	31.6µM*!	0.6	-108.9%	?
CCc1c(C)[nH]n(-c2nc(-c3ccccc3)cs2)c1=O	13.9%	?	-7.2	10.5%	?
NC(=O)CSC1=N/C(=C\c2ccco2)C(=O)N1c1ccc(OC(F)F)cc1	-0.2%	?	-9.2	-0.1%	?
Cc1c(-n2cc(C(=O)c3cc(F)ccc3O)cc(C#N)c2=O)c(=O)n(-c2ccccc2)n1C	0.6%	5.5%	-55.9*	-1.2%	4.7%
CCCc1cc2c(=O)c(-c3ccc4c(c3)OCCO4)coc2cc1OS(C)(=O)=O	?	?	-53.6*	-0.7%	-15.1%
CC(NC(=O)c1ccc(Cl)cc1)C(=O)NC1=NCCS1 (stereo unspecified)	17.5%	-8.4%	33.9	-0.4%	-1.1%
COCCCNC(=O)CSc1c2c(nc3ccc(Cl)cc13)CCCC2	23.1µM*	?	-155.5*	-0.1%	-3.2%
O=C1CCCc2c1[nH]c1ccc(CN3CCCCC3)cc21	14.9%	-2.1%	-51.8*	-0.6%	-2.3%
Cc1noc(C)c1C(=O)N1CCC2(CCN(C(=O)NC(C)C)CC2)CC1	·	-1.6%	·	·	-10.2%
O=[N+]([O-])c1ccc(N/N=C/c2c[nH]c3ccccc23)c(S(=O)(=O)Nc2ccc(Cl)cc2)c1	?	17.9%	-7.4	20.6µM*	?
CN(C)CCN1C(=O)c2cccc3cc([N+](=O)[O-])cc(c23)C1=O	?	·	-101.9*	1.46µM*	·
CC(C)c1ccc(N(C(=O)c2snc(C(N)=O)c2N)C(C(=O)NC2CCCC2)c2ccncc2)cc1 (stereo unspecified)	?	31.6%	40.6	13.6%	-22.4%
CC#CCN(Cc1ccco1)C(=O)C1CCC(=O)N(CCc2cccc(F)c2)C1 (stereo unspecified)	·	·	-2.4	·	·
Nc1nnc(CCCCCc2nnc(N)s2)s1	10.7%	-17.0%	-1.5	1.46µM*	0.7%
CC1=C(C(=O)N(C)C)CC(CC(=O)NC2CCCCC2)C(=O)N1CCCN1CCCC1=O (stereo unspecified)	·	·	16.0	·	·
Cc1cnc(CNc2nc(-c3cccc(NS(C)(=O)=O)c3)nc3ccccc23)cn1	·	-11.3%	·	·	1.6%
C/C(=N\Nc1ccc([N+](=O)[O-])cc1)c1ccc(C#N)cc1	0.3%	5.2%	-0.9	1.0%	1.9%
COc1cc(/C=C/[N+](=O)[O-])ccc1OC(=O)/C=C/c1ccc(F)cc1	-2.5%	-17.5%[1.91 µM]	?	-5.5%	?
COc1ccc(-c2ccnc(-c3ccc(OCCCF)cc3)n2)cc1	14.6µM*	-15.0%	3.0	?	2.7%
SMILES	MCF10A rerep	RORg inh	IL-1B inflam inh	SW480 rerep	Gal4-VP16 FLuc
O=C(CN1C(=O)CCC1=O)Nc1ccc(Cc2ccc(NC(=O)CN3C(=O)CCC3=O)cc2)cc1	1.4%	14.9%	-68.8*	-16.2%	-0.9%
CCOc1ccc(NC(=O)CN2C(=O)NC(CCc3ccccc3)C2=O)cc1OCC (stereo unspecified)	12.4%	·	10.7	0.0%	·
Cc1ccc(OCCCCn2c(CO)nc3ccccc32)cc1	12.9%	-33.4%	-52.4*	-4.5%	6.7%[10 µM]
CCN1C(=O)c2cccc3c(NC(=O)c4ccc5c(c4)OCCO5)ccc1c23	25.9µM*	-1.7%	6.9	?	-15.3%
C/C(=N\NC(=O)c1cc(C)nc2ccccc12)c1ccc([N+](=O)[O-])cc1	0.9%	5.9%	13.7	-2.0%	-13.7%
Cc1cc(=O)[nH]c(N/N=C/c2ccc(-c3ccc(F)cc3)o2)n1	?	-44.8%	13.7	?	-4.1%
C=C1CC[C@H](O)C/C1=C/C=C1\CCC[C@]2(C)[C@@H]([C@H](C)CC[C@@H](O)C(C)(C)O)CC[C@@H]12	?	-30.7%	·	20.6%	?
Cn1c(=O)c2c(nc(Cl)n2CCOc2ccccc2)n(C)c1=O	4.4%	?	1.7	9.2µM*	?
Cc1cc(NC(=O)CCC(=O)N(c2ccccc2)C2(C(=O)NC3CCCCC3)CCCC2)no1	-4.6%	15.0%	-61.2*	7.1%	-5.1%
Cc1nc(N2CCCCC2)c2c(C)c(C(=O)Nc3ccccc3C(F)(F)F)sc2n1	?	?	-16.2	3.1%	?
COc1cccc(/C=N/NC(=O)C(=O)NCc2cccnc2)c1O	11.7%	11.2µM*	34.4	-59.4%	?
COc1ccc(/C=C/c2n[nH]c(=O)c(C#N)c2C)cc1	13.1%	-18.4%	-96.9*	4.7%	-13.8%
COc1ccc2nc(C)cc(Nc3ccc(N4CCN(C)CC4)cc3)c2c1	?	3.8%	-105.5*	13.2%	-10.5%
CN(Cc1ccc(Cl)c(Cl)c1)C(=O)c1cccc(S(=O)(=O)N2CCN(Cc3ccccc3)CC2)c1	28.6%	·	?	-34.4%	·
c1ccc2c(Nc3nc(N4CCOCC4)c4ccccc4n3)cccc2c1	18.4µM*	-13.4%	-109.4*	?	?
C(=N\Nc1nc2ccccc2s1)/c1cccs1	-3.2%	1.26µM*	?	11.9%	3.16µM*
C(=C\c1ccccc1)/CSc1nnc(-c2ccncc2)n1Cc1ccco1	2.0%	-1.0%[10 µM]	2.3	3.1%	-6.2%
O=C(Nc1c2c(nc3ccccc13)CCCC2)c1ccccc1Cl	-0.3%	3.5%	48.8	7.31µM*	-3.4%
COc1ccc(OCc2cc(C(=O)NCC3CCCCO3)no2)c(Cl)c1 (stereo unspecified)	3.8%	16.5%	-7.4	0.2%	5.9%
CC1=CC(C)(C)N(C(=O)CN2C(=O)CCC2=O)c2ccccc21	0.2%	13.7%	-2.3	-5.2%	4.0%
CCNc1ncc2nc(-c3ccc(F)cc3)c(=O)n(CCOC)c2n1	·	3.0%	·	·	4.1%
C/C(CCN1CCCCc2nc(C)c(C)cc21)=N\OC[C@@H](O)[C@@H]1O[C@@H]2OC(C)(C)O[C@@H]2[C@H]1O	·	18.5%[10 µM]	·	·	4.3%[10 µM]
COc1ccc(C(=O)OCc2ccccc2C#N)cc1S(=O)(=O)N1CCOCC1	·	·	-27.3	·	·
CC[C@H](C)[C@@H](NC(=O)O[C@H]1C(=O)c2ccc(OC)cc2O[C@@H]1c1ccc2c(c1)OCO2)C(=O)OC	·	8.2%	·	·	1.2%
CN(C)CCCN1C(=O)c2cccc3cccc(c23)C1=O	-4.5%	-44.1%	-89.3*	?	-8.2%
O=c1[nH]c(=O)c2nc3c4ccccc4c4ccccc4c3nc2[nH]1	2.59µM*	-0.1%	-7.3	?	-11.5%
CC(=O)n1cc(/C=N/NC(=O)c2ccccc2O)c2ccccc21	0.2%	2.82µM*	?	28.7%	3.55µM*
C[C@@H]1CCCCO[C@H](CN(C)C(=O)Cc2ccccc2)[C@@H](C)CN([C@H](C)CO)C(=O)c2cc(NC(=O)Nc3ccccc3)ccc2O1	·	·	30.5	·	·

Source: PubChem BioAssay (National Center for Advancing Translational Sciences (NCATS))
